# Data from PubChem BioAssay.
# Results filed as inconclusive are left out. Activity calls are given as the source filed them.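 How the source made its calls, unless noted: active means differentiation response of at least 50%, scaled between solvent and reference control, from cells with both markers; inactive means the rest.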
# Legend:
# [1] = yeast TOR pathway RPL19A-GFP modulators, primary screen, cell-based, S. cerevisiae, multiplex flow cytometry (AID 1862; in the data active means percent of DMSO control GFP below about 86%;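 further: lower values mimic rapamycin by blocking the RPL19A rise seen in DMSO cells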); details: S. cerevisiae RPL19A-GFP strain, flow cytometry fluorescence, 3 h; at 10 µM; stronger effect = lower value
# [2] = modulators of MEP2-GFP levels in yeast, primary screen, S. cerevisiae, multiplex flow cytometry (AID 1867;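 active means GFP response, as percent of the DMSO control, above the screen-wide mean plus 3 SD, about 139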;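 further: median GFP channel fluorescence of barcode-gated MEP2-GFP cells measured by flow cytometry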); details: S. cerevisiae MEP2-GFP strain, 3 h, at 10 µM, stronger effect = higher value, 100% means same as DMSO wells
# [3] = modulators of CIT2-GFP expression in yeast, primary screen, S. cerevisiae, GFP fusion, multiplex flow cytometry (AID 1870;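 active means percent response above a set limit, the screen-wide mean plus 3 SD, cut at about 130% in these data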;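 further: barcoded CIT2-GFP strain pooled with four other GFP strains with rapamycin as positive control; median GFP fluorescence per well over plate mean of DMSO wells so 100% = DMSO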); details: 3 h, at 10 µM, stronger effect = higher value
# [4] = modulators of LAP4-GFP expression in yeast, primary screen, S. cerevisiae, multiplex flow cytometry (AID 1873;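 active means GFP signal, as percent of the solvent control, above the screen mean plus 3 SD, about 149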); details: 3 h, at 10 µM, stronger effect = higher value
# [5] = modulators of AGP1-GFP expression in yeast TOR pathway, primary screen, cell-based, multiplex flow cytometry, S. cerevisiae (AID 1887;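 active means GFP signal above the screen-wide mean plus 3 SD, that is over about 124.5% of the solvent control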;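 further: AGP1-GFP fusion strain of S. cerevisiae within a five-strain barcoded multiplex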); details: 3 h, at 10 µM, stronger effect = higher value
# [6] = inhibitors of CD8+ T cell-vesicle binding, pilot screen, LFA-1/ICAM-1 modulator project, MLPCN validation set, flow cytometry (AID 2523;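 active means response below a set limit, under 55% cells CD8-positive and vesicle-bound, and CD8 cells' 90th-percentile brightness under 279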;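 on vesicle binding response: mean PE anti-B7-1 fluorescence of CD8+ cells relative to row control; 100% = QL9-loaded vesicles with DMSO vehicle in the same plate row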); details: 2C mouse CD8+ T cells, at 7 µM, stronger effect = lower value; double positive events: measured here: CD8+/vesicle+ event percentage
# [7] = superoxide lowering in aged yeast cells, pilot screen, validation compound set (AID 2706;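 active means superoxide response below 65% of plate, a cut near 3 SD across the whole screen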;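 further: yeast exposed to compound for one week at 30 degrees C before staining; 100% = mean of all compound wells on the same plate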); details: S. cerevisiae aging, superoxide DHE fluorescence; at 10 µM; stronger effect = lower value
# [8] = target: Beta-adrenergic receptor kinase 1 (Homo sapiens) (UniProt P25098); experiment: GRK2 binders displacing RNA aptamer, biochemical, validation, human GRK2, bead flow cytometry (AID 488806;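 active means aptamer binding inhibition above 30%, about 3 SD of noise from non-fluorescent compounds; inactive means inhibition at or below 30%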); details: bead-bound GRK2, FAM-aptamer displacement, at 10 µM, stronger effect = higher value
# [9] = target: Beta-2 adrenergic receptor (Homo sapiens) (UniProt P07550); experiment: beta2AR agonists driving receptor internalization, pilot screen, cell-based, FAP fluorogen, flow cytometry, validation set (AID 504459;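 active means percent response above 42, roughly 3 SD of non-fluorescent test compounds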;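 further: agonist-driven loss of surface beta2AR via internalization measured by FAP dye flow cytometry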); details: Am2.2-beta2AR cells, FAP surface receptor flow cytometry; at 10 µM; stronger effect = higher value
# [10] = target: AP-2 complex subunit beta (Homo sapiens) (UniProt P63010); experiment: inhibitors of arrestin peptide binding to AP2, pilot screen, biochemical, validation set, GST-AP2 beads, flow cytometry (AID 504541;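 active means inhibition above 54%, about 3 SD of non-fluorescent compounds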;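 further: AP2 carries R879A mutation and is captured from E. coli lysate; bead-bound FITC arrestin peptide fluorescence measuring arrestin peptide binding to AP2; 0% = DMSO wells and 100% = excess unlabeled arrestin peptide control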); details: FITC arrestin peptide, at 10 µM, stronger effect = higher value, AP2 beta2 appendage fragment, R879A mutant
# [11] = yeast V-ATPase proton transport modulators, S. cerevisiae, pHLuorin, HTS validation (AID 504600; in the data active means response above about 15%;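 further: plate controls were DMSO for no effect and reference compound for full effect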); details: S. cerevisiae pHLuorin cytosolic pH, at 10 µM, stronger effect = higher value
# [12] = tested on: anti-desmoglein-3 scFv antibody binding to human DSG3; experiment: inhibitors of anti-DSG3 scFv binding to DSG3, pilot screen, biochemical, validation compound set, bead-based, flow cytometry (AID 588368;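 active means binding below the plate cutoff, the plate median minus 3 SD, with a reading above zero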;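 further: signal is the median channel fluorescence of bead-bound GFP antibody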); details: Protein G beads, DSG3-Fc, scFv-GFP binding, at 10 µM, stronger effect = lower value
# [13] = inhibitors of fungal efflux pumps CDR1, CDR2, MDR1, pilot screen, validation compound set, multiplex, phenotypic (AID 588506;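 active means efflux inhibition above 0.42, the validation set average plus 4 SD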;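 further: Nile Red retained in cells so higher fluorescence means more efflux inhibition; 0 = negative control wells and 1 = enniatin B 25 µM full block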); details: S. cerevisiae pump-expressing triplex, Nile Red efflux flow cytometry; at 10 µM; stronger effect = higher value; the pumps come from Candida albicans
# [14] = promoters of myeloid differentiation in arrested cells, primary screen, cell-based, GFP/MAC1 double positive, flow cytometry, validation set (AID 588685); details: ER-HoxA9 marrow cells, stronger effect = higher value, normalized: vehicle 0, fulvestrant 100;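 further: compound exposure lasts four days before antibody staining and flow analysis; 0% = DMSO wells and 100% = 5 µM fulvestrant positive control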
# [15] = target: Integrin beta-1 (Homo sapiens) + Integrin alpha-4 (Homo sapiens) (UniProt P13612+P05556); experiment: inhibition of HUTS-21 binding to VLA-4, pilot screen, VLA-4 allosteric modulator project, U937 cells, HUTS-21 mAb, flow cytometry, validation set (AID 2674;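 active means inhibition above 50%, about 3 SD of the validation set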;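 further: antibody binding induced by the VLA-4 ligand LDV present at three times its Kd; 0% = LDV ligand with antibody and no compound and 100% = antibody without LDV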); details: HUTS-21 LIBS mAb binding, at 6.7 µM, stronger effect = higher value, binding induced by LDV ligand
# [16] = target: ATP-binding cassette sub-family B member 6 (Homo sapiens) (UniProt Q9NP58); experiment: ABCB6 transporter inhibitors, pilot screen, K562-ABCB6 cells, flow cytometry, validation set (AID 588550;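 active means inhibition above the screen-wide mean plus 3 SD, about 51%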;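 further: 0% = DMSO wells and 100% = benzethonium chloride 70 µM positive control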); details: K562-ABCB6 porphyrin accumulation, 1 h, at 10 µM, stronger effect = higher value
# Sequence of ATP-binding cassette sub-family B member 6 (Homo sapiens) (Q9NP58 whole entry, looked up): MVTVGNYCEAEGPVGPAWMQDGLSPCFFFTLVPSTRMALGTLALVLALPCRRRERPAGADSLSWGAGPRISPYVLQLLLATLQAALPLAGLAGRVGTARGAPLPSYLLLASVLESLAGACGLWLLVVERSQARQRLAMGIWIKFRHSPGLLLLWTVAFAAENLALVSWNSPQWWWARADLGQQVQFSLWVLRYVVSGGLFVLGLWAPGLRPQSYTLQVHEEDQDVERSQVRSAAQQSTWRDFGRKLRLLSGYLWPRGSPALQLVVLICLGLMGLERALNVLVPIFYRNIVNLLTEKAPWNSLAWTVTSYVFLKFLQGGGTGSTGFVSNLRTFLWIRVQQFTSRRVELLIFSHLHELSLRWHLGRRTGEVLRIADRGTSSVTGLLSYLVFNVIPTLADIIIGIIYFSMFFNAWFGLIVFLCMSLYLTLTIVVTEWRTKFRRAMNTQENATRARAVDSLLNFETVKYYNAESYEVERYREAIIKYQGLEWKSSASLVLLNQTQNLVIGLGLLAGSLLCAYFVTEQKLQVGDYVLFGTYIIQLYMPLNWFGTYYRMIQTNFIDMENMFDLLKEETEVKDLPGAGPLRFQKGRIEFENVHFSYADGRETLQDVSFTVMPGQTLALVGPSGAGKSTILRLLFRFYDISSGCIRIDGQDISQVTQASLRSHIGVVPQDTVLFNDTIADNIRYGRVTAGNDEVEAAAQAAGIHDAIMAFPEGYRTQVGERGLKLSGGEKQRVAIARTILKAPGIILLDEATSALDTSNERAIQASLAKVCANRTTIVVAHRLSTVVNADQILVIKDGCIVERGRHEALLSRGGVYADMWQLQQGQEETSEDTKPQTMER
# Sequence of Integrin beta-1 (Homo sapiens) + Integrin alpha-4 (Homo sapiens) (P05556 whole entry, looked up): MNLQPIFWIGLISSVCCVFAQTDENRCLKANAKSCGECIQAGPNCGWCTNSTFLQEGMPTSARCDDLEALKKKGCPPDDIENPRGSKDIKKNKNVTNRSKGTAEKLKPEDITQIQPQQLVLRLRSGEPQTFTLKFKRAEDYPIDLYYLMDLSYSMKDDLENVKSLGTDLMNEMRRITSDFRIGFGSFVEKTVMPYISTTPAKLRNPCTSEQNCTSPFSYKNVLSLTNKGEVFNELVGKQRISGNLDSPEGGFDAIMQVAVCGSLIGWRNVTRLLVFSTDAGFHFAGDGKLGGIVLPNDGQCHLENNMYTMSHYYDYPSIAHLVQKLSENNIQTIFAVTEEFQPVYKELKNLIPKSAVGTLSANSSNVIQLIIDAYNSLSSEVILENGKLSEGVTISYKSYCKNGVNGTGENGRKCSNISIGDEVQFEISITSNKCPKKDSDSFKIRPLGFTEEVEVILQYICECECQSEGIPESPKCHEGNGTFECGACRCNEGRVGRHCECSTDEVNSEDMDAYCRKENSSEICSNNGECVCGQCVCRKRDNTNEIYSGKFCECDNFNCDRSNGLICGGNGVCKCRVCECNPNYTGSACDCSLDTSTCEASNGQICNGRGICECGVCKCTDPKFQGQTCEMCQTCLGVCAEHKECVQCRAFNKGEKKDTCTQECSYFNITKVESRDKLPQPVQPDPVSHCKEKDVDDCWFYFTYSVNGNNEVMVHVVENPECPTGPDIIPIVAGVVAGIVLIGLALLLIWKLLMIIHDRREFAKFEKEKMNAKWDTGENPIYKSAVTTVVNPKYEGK
# Sequence of Integrin beta-1 (Homo sapiens) + Integrin alpha-4 (Homo sapiens) (P13612 whole entry, looked up): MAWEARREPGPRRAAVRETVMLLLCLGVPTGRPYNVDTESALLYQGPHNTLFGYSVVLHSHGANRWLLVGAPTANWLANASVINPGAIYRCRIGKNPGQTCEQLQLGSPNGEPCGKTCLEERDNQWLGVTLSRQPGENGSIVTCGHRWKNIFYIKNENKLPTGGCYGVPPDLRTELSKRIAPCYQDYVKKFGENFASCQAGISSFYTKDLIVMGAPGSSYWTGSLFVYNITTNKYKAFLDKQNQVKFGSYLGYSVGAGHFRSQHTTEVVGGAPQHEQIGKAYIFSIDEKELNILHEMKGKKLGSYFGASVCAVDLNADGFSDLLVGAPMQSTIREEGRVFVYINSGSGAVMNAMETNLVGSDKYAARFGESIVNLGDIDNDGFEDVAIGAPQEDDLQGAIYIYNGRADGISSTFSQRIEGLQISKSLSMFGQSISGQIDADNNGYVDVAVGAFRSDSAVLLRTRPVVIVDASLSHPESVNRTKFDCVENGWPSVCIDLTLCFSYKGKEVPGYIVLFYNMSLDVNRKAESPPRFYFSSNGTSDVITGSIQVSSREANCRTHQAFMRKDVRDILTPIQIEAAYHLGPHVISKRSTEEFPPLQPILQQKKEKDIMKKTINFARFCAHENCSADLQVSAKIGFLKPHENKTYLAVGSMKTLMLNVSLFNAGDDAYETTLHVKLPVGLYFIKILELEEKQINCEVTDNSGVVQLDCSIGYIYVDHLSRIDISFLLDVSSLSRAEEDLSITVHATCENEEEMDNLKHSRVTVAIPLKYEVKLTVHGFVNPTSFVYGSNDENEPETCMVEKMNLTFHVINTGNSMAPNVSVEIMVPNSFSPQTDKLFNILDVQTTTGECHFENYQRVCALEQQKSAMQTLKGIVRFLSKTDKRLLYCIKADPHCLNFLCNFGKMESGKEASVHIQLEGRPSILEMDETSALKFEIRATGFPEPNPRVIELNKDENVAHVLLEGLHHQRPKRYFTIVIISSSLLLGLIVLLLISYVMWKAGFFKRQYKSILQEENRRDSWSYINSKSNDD
# Sequence of AP-2 complex subunit beta (Homo sapiens) (P63010 whole entry, looked up, the tested form may be a part, one chain of several): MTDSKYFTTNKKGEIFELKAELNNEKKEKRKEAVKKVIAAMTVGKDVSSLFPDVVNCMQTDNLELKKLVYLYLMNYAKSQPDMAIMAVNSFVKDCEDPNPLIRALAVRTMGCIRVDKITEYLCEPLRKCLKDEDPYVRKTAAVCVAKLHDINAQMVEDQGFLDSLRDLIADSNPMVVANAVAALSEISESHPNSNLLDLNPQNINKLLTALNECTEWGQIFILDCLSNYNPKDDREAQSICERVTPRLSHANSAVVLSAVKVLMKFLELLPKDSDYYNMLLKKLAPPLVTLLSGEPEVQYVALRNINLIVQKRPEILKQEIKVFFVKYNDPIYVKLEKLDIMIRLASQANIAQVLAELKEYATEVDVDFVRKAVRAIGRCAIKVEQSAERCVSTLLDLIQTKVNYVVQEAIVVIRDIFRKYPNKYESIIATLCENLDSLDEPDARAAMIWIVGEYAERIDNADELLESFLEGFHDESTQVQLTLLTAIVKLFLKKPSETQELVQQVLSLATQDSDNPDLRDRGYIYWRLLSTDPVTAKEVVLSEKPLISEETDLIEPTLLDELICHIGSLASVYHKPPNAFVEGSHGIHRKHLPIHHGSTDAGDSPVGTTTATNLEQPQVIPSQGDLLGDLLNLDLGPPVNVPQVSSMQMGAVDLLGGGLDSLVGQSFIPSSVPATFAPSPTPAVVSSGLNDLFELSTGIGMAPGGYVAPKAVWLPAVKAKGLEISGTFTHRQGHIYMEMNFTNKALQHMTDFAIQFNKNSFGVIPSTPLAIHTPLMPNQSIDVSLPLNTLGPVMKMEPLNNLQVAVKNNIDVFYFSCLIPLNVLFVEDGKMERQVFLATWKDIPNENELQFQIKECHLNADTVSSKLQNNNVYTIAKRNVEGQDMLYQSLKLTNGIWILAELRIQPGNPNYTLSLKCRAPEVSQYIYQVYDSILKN
# Sequence of Beta-adrenergic receptor kinase 1 (Homo sapiens) (P25098 whole entry, looked up): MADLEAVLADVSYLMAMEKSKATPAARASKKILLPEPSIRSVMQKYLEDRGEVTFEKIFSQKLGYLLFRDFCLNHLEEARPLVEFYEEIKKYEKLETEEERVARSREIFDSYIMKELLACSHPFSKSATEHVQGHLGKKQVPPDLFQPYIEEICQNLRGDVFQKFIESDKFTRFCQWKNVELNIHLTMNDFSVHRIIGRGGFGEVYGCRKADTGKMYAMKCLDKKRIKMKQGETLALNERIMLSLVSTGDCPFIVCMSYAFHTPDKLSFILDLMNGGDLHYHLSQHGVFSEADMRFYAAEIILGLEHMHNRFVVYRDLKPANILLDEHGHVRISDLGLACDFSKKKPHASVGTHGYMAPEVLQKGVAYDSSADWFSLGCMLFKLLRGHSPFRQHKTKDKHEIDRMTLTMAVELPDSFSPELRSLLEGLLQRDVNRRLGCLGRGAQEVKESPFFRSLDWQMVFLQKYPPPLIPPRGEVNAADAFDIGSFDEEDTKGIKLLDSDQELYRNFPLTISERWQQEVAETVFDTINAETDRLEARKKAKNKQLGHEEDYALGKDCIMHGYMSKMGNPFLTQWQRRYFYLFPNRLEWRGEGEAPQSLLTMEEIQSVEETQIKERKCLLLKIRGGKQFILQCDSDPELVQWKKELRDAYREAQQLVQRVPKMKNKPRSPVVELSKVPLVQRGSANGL
# Sequence of Beta-2 adrenergic receptor (Homo sapiens) (P07550 whole entry, looked up): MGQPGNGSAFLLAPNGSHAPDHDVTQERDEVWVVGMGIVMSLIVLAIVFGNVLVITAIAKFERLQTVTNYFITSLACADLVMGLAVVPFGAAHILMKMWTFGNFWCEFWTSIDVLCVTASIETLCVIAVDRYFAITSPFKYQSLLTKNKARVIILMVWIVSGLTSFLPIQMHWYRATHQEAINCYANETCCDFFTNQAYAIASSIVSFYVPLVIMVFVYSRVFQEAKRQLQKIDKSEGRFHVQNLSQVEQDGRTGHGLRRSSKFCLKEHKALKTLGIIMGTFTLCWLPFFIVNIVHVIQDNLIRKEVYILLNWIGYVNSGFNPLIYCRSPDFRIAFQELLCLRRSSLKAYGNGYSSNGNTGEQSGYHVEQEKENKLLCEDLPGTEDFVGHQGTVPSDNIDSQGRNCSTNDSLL
SMILES,percent of DMSO control GFP [1],GFP response vs DMSO [2],percent response of DMSO control [3],GFP response vs DMSO [4],"GFP response, % of DMSO [5]",double positive events [6] [%],vesicle binding response [6],superoxide response (% of plate) [7],aptamer binding inhibition [8],response [9],inhibition [10],response [11],binding (% of control) [12],efflux inhibition (fraction of control) [13],differentiation response [14],inhibition [15],inhibition [16]
CN1/C(=C\C=Nc2ccccc2)C(C)(C)c2ccccc21,102% (inactive),102% (inactive),98.3% (inactive),103% (inactive),113% (inactive),61.9,196% (inactive),101% (inactive),-1% (inactive),-50.9% (inactive),11.8% (inactive),0.09% (inactive),116% (inactive),0 (inactive),2.89% (inactive),–,–
O=C(N1CCCC1)C12CC3CC(C1)CC(C(=O)N1CCCC1)(C3)C2,99.5% (inactive),103% (inactive),101% (inactive),124% (inactive),101% (inactive),59.6,219% (inactive),104% (inactive),-1% (inactive),-2.88% (inactive),-3.27% (inactive),0.92% (inactive),101% (inactive),0.15 (inactive),-7.2% (inactive),9.13% (inactive),3% (inactive)
O=C(NCCc1c[nH]c2ccccc12)c1cccnc1,101% (inactive),101% (inactive),98.6% (inactive),113% (inactive),103% (inactive),61.5,188% (inactive),93.7% (inactive),3% (inactive),-0.09% (inactive),17.6% (inactive),-6.3% (inactive),90.1% (inactive),0.3 (inactive),12% (inactive),2.3% (inactive),6% (inactive)
CCC1(c2ccccc2)NC(=S)N(c2ccc(C)c(C)c2)N1 (stereo not drawn),100% (inactive),106% (inactive),105% (inactive),108% (inactive),108% (inactive),59.8,184% (inactive),107% (inactive),2% (inactive),-12.6% (inactive),1.79% (inactive),2.75% (inactive),105% (inactive),0.04 (inactive),-12.9% (inactive),5.69% (inactive),3% (inactive)
COc1ccccc1NC(=O)N1CCc2[nH]c3ccc(Cl)cc3c2C1,101% (inactive),110% (inactive),102% (inactive),121% (inactive),94% (inactive),62.4,135% (inactive),102% (inactive),2% (inactive),-11.2% (inactive),-2.38% (inactive),1.31% (inactive),121% (inactive),-0.42 (inactive),18.8% (inactive),-11.8% (inactive),-33% (inactive)
O=C(CN1C(=O)c2ccccc2S1(=O)=O)Nc1ccccc1,95.5% (inactive),126% (inactive),112% (inactive),84.2% (inactive),92.8% (inactive),67.7,180% (inactive),98.5% (inactive),0% (inactive),-2.34% (inactive),7.49% (inactive),-1.17% (inactive),99% (inactive),-0.31 (inactive),10.6% (inactive),-72.1% (inactive),5% (inactive)
CCn1c(SCC(=O)c2ccccc2)nc2ccccc2c1=O,103% (inactive),108% (inactive),99.7% (inactive),115% (inactive),104% (inactive),60.3,176% (inactive),110% (inactive),-1% (inactive),0.7% (inactive),9.92% (inactive),-1.15% (inactive),99.6% (inactive),0.53 (active),-14.8% (inactive),-18.5% (inactive),9% (inactive)
CCOC(=O)c1cccc(P(C)(C)=O)c1,103% (inactive),97.2% (inactive),114% (inactive),90.1% (inactive),104% (inactive),62,67.6% (inactive),109% (inactive),3% (inactive),-6.13% (inactive),-7.26% (inactive),-2.31% (inactive),95.8% (inactive),-0.04 (inactive),6.11% (inactive),5.77% (inactive),-7% (inactive)
COC(=O)c1cc(COc2ccc3ccc(=O)oc3c2)c(C)o1,105% (inactive),104% (inactive),101% (inactive),109% (inactive),92.4% (inactive),59.9,120% (inactive),108% (inactive),1% (inactive),7.33% (inactive),-2.54% (inactive),-7.29% (inactive),102% (inactive),0.29 (inactive),-7.5% (inactive),-15.8% (inactive),12% (inactive)
Cc1ccc2[nH]c3c(=O)n(CCc4cnc[nH]4)cnc3c2c1,96.4% (inactive),99.7% (inactive),105% (inactive),97% (inactive),103% (inactive),65.2,172% (inactive),93.1% (inactive),0% (inactive),-13.6% (inactive),-15.4% (inactive),1.97% (inactive),103% (inactive),-0.58 (inactive),-14.8% (inactive),-17.2% (inactive),10% (inactive)
